Results filed as inconclusive are left out. Values without a mark were called inactive. Calls of active or inactive are those of the source. The call rests on the fitted dose curve; in most records, active means well fitted cell-killing curve with a large enough effect; inconclusive means small, poorly fitted or top-dose-only effect, or effect the other way; inactive means no such curve, though single readings can be large or run the other way.
On the % scale 0 is the no-effect control and ±100 the full control effect; potency means the concentration at half of the fitted maximal effect.

For the experiment, the system named is CAOV3. The experiment can be described thus: Confirmatory qHTS for gynecologic anti-cancer compounds from libraries of approved drugs and bioactive compounds. Further: nearly all actives have a fitted effect of over 55% in size. Particulars: gynecologic cancer cell panel viability, ATPlite luminescence, 48 h; series mostly up to 57.6 µM; activity change, negative = viability loss: at the top concentration. Summed up:
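Seeding 1,000 cells per well preceded overnight (16 h) attachment, after which 48 h drug treatment across 57.5 uM–0.977 nM (11 points) was applied. Remaining cellular ATP, detected by ATPlite luminescence, defined IC50.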
(qHTS replaces the single test concentration by a dilution series.)
`CN1C2CCC1CC(OC(=O)[C@H](CO)c1ccccc1)C2` (stereo partly drawn): the “activity change, negative = viability loss” value is -6.01%.
Regarding `CNC(=O)c1ccccc1Sc1ccc2c(/C=C/c3ccccn3)n[nH]c2c1`, the Potency was 6.85 µM (active).
`COc1cc2c(cc1-c1c(C)noc1C)ncc1[nH]c(=O)n(C(C)c3ccccn3)c12` (stereo not drawn): the Potency was 1.09 µM (active).
Take `O=C(CCCCCCC(=O)Nc1ccccc1)NO`: the Potency was 12.2 µM (active).
As to `Cc1cnc(Nc2ccc(CN3CCOCC3)cc2)nc1Nc1cccc(S(=O)(=O)NC(C)(C)C)c1`, the Potency is 3.85 µM (active).
On to `CN1CCN(Cc2ccc(NC(=O)Nc3ccc(Oc4cc(NC(=O)C5CC5)ncn4)cc3)cc2C(F)(F)F)CC1`, for which the Potency is 13.7 µM (active).
As for `Oc1cn2c(n1)Nc1ccc(Cl)c(Cl)c1C2`, the “activity change, negative = viability loss” value was -15.5% [at 19.5 µM].
On the same count and under the same terms, in the case of `O=C1NC(=O)C(c2cnc3ccccn23)=C1c1cn2c3c(cccc13)CN(C(=O)N1CCOCC1)CC2` it was 0.779%.
In the case of `CO[C@@]12[C@H](COC(N)=O)C3=C(C(=O)C(C)=C(N)C3=O)N1C[C@@H]1N[C@@H]12`, the “activity change, negative = viability loss” value was 15.3%.
As to `CC(Oc1ccc2[nH]nc(/C=C/c3cnn(CCO)c3)c2c1)c1c(Cl)cncc1Cl` (stereo not drawn), the Potency is 2.73 µM (active).
Still for that read-out and setting: in the case of `CNc1nccc(-c2cccnc2Oc2cc(C(=O)Nc3cccc(C(F)(F)F)c3)ccc2C)n1` it was 24.3 µM (active).
As to `O=C1N(c2ccccc2)c2ccccc2C1(Cc1ccncc1)Cc1ccncc1`, the “activity change, negative = viability loss” value was 12.6%.
For the compound `CC(C)Oc1ccc2c(=O)c(-c3ccccc3)coc2c1`, the Potency is 15.3 µM (active).
On the same count and under the same terms, with `Cc1ccc(C(=O)Nc2ccc(Oc3cc4cnn(C)c4cc3-c3cn[nH]c3)c(F)c2)c(=O)n1-c1ccc(F)cc1` the figure was 6.85 µM (active); with `CC[C@@]1(O)C(=O)OCc2c1cc1n(c2=O)Cc2cc3c(CN(C)C)c(O)ccc3nc2-1`, 0.544 µM (active).
On to `O=c1cc(CN2CCOCC2)occ1OCCCCCSc1ccnc2cc(C(F)(F)F)ccc12`, for which the “activity change, negative = viability loss” value is -24.7%.
As to `Cc1ccc(C(=O)Nc2ccc(CN3CCN(C)CC3)c(C(F)(F)F)c2)cc1C#Cc1cnc2[nH]ncc2c1`, the Potency was 30.6 µM (active).
Take `Cc1ccc(C(=O)N(CCCN)C(c2oc3cc(Cl)ccc3c(=O)c2Cc2ccccc2)C(C)C)cc1` (stereo not drawn): the Potency is 27.3 µM (active).

Source of the values: PubChem BioAssay AID1345085 (National Center for Advancing Translational Sciences (NCATS), 2018).
